Results published in PubChem BioAssay.
Calls of active or inactive are those of the source.

Legend:
[1] = binders of probe aFSTL3 on microarray, primary screen, stem cell growth factor project, biochemical, small-molecule microarray, fluorescence 635/667 (AID 1064); conditions: higher = more signal;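 also: measures binding of the biotinylated anti-FSTL3 antibody to printed compounds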
[2] = binders from COS7 lysate, DM2A8 probe, primary screen, torsin A project, cell lysate, small-molecule microarray, fluorescence 635/667 (AID 1065); conditions: higher = more signal, COS7 lysate expressing mutant human TOR1A
[3] = binders of probe aFGF2 on microarray, primary screen, stem cell growth factor project, biochemical, small-molecule microarray, fluorescence 635/667 (AID 1067); conditions: higher = more signal;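 also: measures binding of biotinylated aFGF2 protein to printed compounds on slides; z-score merges feature fluorescence and signal-to-noise across triplicate slides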
[4] = binders of probe aFGF10 on microarray, primary screen, stem cell growth factor project, biochemical, small-molecule microarray, fluorescence 635/667 (AID 1071); conditions: higher = more signal;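 also: score merges 667 nm spot intensity and signal to noise from triplicate slides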
[5] = molecular target: Neurogenic locus notch homolog protein 2 (Homo sapiens) (UniProt Q04721); assay: Notch2 binders on small-molecule microarrays, primary screen, biochemical, small-molecule microarray, 635 nm fluorescence, stem cell growth factors (AID 1073); conditions: Notch2 binding, higher = more signal
[6] = molecular target: Pro-neuregulin-1, membrane-bound isoform (Homo sapiens) (UniProt Q02297); assay: NRG1 binders on small-molecule microarrays, primary screen, psychiatric disease protein project, biochemical, small-molecule microarray, fluorescence 635/667 (AID 1075); conditions: NRG1 binding, 635 nm fluorescence, higher = more signal;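 also: score combines 667 nm spot fluorescence with signal to noise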
Pro-neuregulin-1, membrane-bound isoform (Homo sapiens), sequence (Q02297 whole entry, looked up, the tested form may be a part, canonical isoform): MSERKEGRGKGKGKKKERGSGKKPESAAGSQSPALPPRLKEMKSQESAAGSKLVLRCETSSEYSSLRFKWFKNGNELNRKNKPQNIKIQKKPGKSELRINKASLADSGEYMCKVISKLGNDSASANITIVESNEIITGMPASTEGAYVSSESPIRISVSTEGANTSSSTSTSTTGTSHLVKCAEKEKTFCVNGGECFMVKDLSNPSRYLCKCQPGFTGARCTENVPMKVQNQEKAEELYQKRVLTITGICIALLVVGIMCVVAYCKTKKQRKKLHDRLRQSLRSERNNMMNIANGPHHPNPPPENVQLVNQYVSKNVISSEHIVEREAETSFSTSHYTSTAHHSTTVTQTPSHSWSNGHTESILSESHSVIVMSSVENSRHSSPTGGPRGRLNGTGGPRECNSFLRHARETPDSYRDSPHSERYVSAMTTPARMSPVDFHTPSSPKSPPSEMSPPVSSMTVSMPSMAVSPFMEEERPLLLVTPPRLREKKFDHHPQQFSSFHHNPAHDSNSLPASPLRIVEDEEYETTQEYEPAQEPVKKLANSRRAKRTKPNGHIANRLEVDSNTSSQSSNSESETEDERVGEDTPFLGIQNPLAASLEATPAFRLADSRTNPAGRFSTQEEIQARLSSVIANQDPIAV

[7] = tested on: Neuregulin-1 EGF-like domain; assay: binders of neuregulin-1 EGF-like domain, primary screen, biochemical, small-molecule microarray, 635 nm fluorescence (AID 1081); conditions: small-molecule microarray binding, higher = more signal;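 also: binding of the protein to compounds printed on small-molecule microarray slides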
[8] = FRG1 promoter luciferase signal modulators, primary screen, FRG1 inhibition for FSHD, cell-based, C2C12 myotubes, firefly/Renilla luciferase, luminescence (AID 1084); conditions: higher = more signal, called active from +8 up or from −8 down
[9] = binders of probe aFST on microarray, primary screen, stem cell growth factor project, biochemical, small-molecule microarray, fluorescence 635/667 (AID 1086); conditions: higher = more signal;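 also: score merges 667 nm fluorescence with signal-to-noise of each printed compound spot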
[10] = binders of probe aHhip on microarray, primary screen, stem cell growth factor project, biochemical, small-molecule microarray, fluorescence 635/667 (AID 1087); conditions: higher = more signal;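 also: score merges spot fluorescence at 667nm with spot signal to noise ratio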
[11] = tested on: PRMT1 (protein arginine N-methyltransferase 1); assay: PRMT1 binders on small-molecule microarrays, primary screen, biochemical, small-molecule microarray, 635 nm fluorescence (AID 1088); conditions: small-molecule microarray binding, higher = more signal;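 also: binding of Prmt1 protein to compounds spotted on small-molecule microarray slides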
[12] = yeast growth modulation, basal conditions, primary screen, YJM789 clinical isolate, OD600, 24 h (AID 1089);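 also: growth of clinical yeast isolate S. cerevisiae YJM 789 seeded 1000 cells per well; test concentration not given here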; conditions: S. cerevisiae YJM789 growth, higher = more signal, called active from +8 up or from −8 down
[13] = fission yeast growth modulation, primary screen, strain 972, OD600, 24 h, no modulator (AID 1090);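 also: basal condition with compound alone and no growth modifier present; test concentration not given here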; conditions: S. pombe 972 growth, higher = more signal, called active from +8 up or from −8 down
[14] = S. cerevisiae growth modulation with rapamycin, primary screen, strain BY4716, OD600, 96 h (AID 1091); conditions: higher = more signal, called active from +8 up or from −8 down; also: test concentration not given here
[15] = molecular target: Torsin-1A-interacting protein 2 (Homo sapiens) (UniProt Q8NFQ8); assay: LULL1 binders on small-molecule microarray, primary screen, cell lysate, human LULL1 lysate, 635/667 nm fluorescence (AID 1092); conditions: hLULL1 lysate binding, 635 nm fluorescence, higher = more signal;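 also: probe is lysate of COS7 cells overexpressing human LULL1; score merges per-feature 667 nm fluorescence with signal-to-noise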
Torsin-1A-interacting protein 2 (Homo sapiens), sequence (Q8NFQ8 whole entry, looked up): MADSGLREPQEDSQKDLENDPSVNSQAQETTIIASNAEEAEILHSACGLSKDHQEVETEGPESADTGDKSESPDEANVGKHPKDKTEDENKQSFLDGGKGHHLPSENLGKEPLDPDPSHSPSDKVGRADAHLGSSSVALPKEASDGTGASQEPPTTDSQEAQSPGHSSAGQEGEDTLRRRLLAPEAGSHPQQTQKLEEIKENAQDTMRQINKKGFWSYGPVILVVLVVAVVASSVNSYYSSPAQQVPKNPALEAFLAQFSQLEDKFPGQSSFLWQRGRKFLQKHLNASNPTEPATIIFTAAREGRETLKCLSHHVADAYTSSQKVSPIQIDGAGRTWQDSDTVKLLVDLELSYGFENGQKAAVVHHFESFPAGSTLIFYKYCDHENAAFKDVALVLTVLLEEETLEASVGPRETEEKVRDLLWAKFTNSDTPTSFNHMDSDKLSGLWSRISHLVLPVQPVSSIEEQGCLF

[16] = E. coli growth modulation, two-sided OD650, primary screen, E. coli filamentation project, strain DRC41, 24 h (AID 1093); conditions: OD650, 24 h, higher = more signal, called active from +8 up or from −8 down;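 also: MC1000 strain lacking acrAB efflux and sulA so SOS filamentation is blocked; test concentration not given here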
[17] = small-molecule microarray binders of probe aLefty2, primary screen, biochemical, biotinylated probe, 635/667 nm fluorescence (AID 1094); conditions: higher = more signal;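 also: score merges spot fluorescence near 667 nm with spot signal-to-noise ratio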
[18] = tested on: Noggin (protein binding on small-molecule microarray); assay: Noggin binders on small-molecule microarray, primary screen, biochemical, 635/667 nm fluorescence (AID 1095); conditions: 635 nm fluorescence, higher = more signal;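 also: score merges 667 nm feature fluorescence with signal to noise over triplicate slides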
[19] = molecular target: Neurogenic locus notch homolog protein 3 (Homo sapiens) (UniProt Q9UM47); assay: NOTCH3 binders on small-molecule microarray, primary screen, biochemical, 635/667 nm fluorescence (AID 1096); conditions: NOTCH3 binding, 635 nm fluorescence, higher = more signal
Neurogenic locus notch homolog protein 3 (Homo sapiens), sequence (Q9UM47 whole entry, looked up): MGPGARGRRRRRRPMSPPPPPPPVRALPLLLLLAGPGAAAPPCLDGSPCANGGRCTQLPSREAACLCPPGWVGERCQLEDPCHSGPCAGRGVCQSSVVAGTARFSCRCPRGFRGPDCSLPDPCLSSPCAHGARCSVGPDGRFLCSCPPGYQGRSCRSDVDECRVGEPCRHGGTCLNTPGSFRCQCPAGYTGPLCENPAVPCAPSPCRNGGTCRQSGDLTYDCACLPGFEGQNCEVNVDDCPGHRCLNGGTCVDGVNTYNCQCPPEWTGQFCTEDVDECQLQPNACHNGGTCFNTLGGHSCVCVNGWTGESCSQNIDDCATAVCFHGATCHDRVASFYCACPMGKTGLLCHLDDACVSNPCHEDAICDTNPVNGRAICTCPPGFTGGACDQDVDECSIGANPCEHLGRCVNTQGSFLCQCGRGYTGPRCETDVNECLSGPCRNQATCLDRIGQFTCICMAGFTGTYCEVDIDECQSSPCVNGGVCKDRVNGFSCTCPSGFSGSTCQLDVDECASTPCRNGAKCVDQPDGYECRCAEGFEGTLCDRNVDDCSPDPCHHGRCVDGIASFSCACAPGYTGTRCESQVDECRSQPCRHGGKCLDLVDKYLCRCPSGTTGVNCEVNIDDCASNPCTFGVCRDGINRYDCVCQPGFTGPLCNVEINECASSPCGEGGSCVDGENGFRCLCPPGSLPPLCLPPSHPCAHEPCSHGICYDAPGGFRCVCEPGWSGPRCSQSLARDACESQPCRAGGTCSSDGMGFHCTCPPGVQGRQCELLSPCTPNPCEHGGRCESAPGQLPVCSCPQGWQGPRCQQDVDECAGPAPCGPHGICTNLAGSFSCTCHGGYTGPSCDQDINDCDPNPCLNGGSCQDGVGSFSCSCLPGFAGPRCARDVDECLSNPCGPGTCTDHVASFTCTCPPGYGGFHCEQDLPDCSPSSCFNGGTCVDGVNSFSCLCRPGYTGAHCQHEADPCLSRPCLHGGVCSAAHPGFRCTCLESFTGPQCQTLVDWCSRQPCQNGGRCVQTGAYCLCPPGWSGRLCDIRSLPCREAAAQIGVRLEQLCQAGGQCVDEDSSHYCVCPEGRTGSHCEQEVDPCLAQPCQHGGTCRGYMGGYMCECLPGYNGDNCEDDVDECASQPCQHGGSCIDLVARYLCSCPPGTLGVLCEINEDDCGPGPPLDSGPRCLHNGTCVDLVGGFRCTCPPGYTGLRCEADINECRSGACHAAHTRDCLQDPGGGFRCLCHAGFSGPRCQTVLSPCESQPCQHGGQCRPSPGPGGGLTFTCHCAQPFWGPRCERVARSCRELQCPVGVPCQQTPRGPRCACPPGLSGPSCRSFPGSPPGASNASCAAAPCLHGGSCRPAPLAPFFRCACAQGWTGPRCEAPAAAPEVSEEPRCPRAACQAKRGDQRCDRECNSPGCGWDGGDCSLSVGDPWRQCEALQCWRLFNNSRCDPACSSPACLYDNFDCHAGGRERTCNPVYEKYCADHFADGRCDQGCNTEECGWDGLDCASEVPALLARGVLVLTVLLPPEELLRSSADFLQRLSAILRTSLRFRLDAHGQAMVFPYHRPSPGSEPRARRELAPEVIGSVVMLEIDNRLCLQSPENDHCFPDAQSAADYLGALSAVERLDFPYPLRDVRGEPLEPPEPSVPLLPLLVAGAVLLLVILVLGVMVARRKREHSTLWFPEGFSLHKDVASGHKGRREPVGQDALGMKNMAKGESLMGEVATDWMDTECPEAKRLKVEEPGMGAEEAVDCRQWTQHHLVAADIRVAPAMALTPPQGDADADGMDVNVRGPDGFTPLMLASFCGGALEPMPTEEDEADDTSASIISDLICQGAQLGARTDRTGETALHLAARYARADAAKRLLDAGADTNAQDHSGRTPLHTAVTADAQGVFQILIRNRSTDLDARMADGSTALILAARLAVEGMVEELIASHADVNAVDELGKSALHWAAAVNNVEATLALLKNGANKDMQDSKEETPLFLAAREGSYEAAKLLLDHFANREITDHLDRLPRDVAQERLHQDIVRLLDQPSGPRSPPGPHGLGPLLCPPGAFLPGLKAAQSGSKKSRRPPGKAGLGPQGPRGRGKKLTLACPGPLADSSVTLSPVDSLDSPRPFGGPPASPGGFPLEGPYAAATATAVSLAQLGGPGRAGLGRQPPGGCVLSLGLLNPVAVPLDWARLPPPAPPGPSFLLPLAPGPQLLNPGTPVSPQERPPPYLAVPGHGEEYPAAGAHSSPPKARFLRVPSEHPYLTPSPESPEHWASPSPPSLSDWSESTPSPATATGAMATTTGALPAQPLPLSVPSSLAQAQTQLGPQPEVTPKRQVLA

[20] = small-molecule microarray binders of probe aEGFR, primary screen, biochemical, biotinylated probe, 635/667 nm fluorescence (AID 1097); conditions: higher = more signal;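 also: probe is a biotinylated anti-EGFR antibody binding compounds printed on slides; score combines fluorescence near 667 nm and signal to noise of each spot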

Row | Structure (SMILES) | composite z-score [1] | composite z-score [2] | composite z-score [3] | composite z-score [4] | composite z-score [5] | composite z-score [6] | composite z-score [7] | z-score [8] | composite z-score [9] | composite z-score [10] | composite z-score [11] | z-score [12] | z-score [13] | z-score [14] | composite z-score [15] | z-score [16] | composite z-score [17] | composite z-score [18] | composite z-score [19] | composite z-score [20]
1 | CCOC(=O)C[C@H]1[C@H](OC(=O)c2cc3ccccc3oc2=O)[C@@H](NC(=O)c2ccc3ccccc3c2)c2cc(OCCCO)ccc2N1C(=O)c1ccc2ccccc2n1 | -0.522 | 0.128 | -0.0336 | 1.11 | 1.09 | 0.384 | 1.03 | -0.881 (inactive) | 0.518 | -0.0994 | 0.154 | -0.653 (inactive) | -0.777 (inactive) | -0.31 (inactive) | 0.868 | 2.45 (inactive) | -0.225 | 0.956 | 1.03 | 0.0768
2 | C=CC[C@]1(C(=O)O)N=C(c2ccc(OCCCO)cc2)O[C@H]1c1ccccc1N=[N+]=[N-] | 1.17 | -0.258 | -0.101 | 0.427 | -0.16 | 0.215 | 0.686 | 4.6 (inactive) | 0.489 | -0.403 | -0.417 | 0.942 (inactive) | -0.155 (inactive) | -0.336 (inactive) | 2.62 | 1.32 (inactive) | 0.0313 | -0.491 | -0.33 | -0.0059
3 | CCCN1C(=O)[C@@]2(CCS(=O)(=O)c3ccccc3)N=C(c3ccc(OCCCO)cc3)O[C@H]2c2ccccc21 | 0.309 | 0.437 | 0.0127 | 0.136 | 0.728 | 1.72 | 1.36 | -3.15 (inactive) | 0.328 | 0.0722 | 1.53 | 0.817 (inactive) | 0.69 (inactive) | 4.5 (inactive) | 2.8 | 0.341 (inactive) | 0.0686 | 1.03 | 1.09 | -0.0118
4 | CO[C@H]1COC(=O)[C@H](C)NC(=O)CC=C[C@@H](C)[C@H](NS(=O)(=O)c2ccc(C)cc2)COC(=O)CC=C[C@@H]1C | -0.734 | 1.84 | -0.172 | 0.0871 | -0.543 | -0.455 | -0.775 | -1.27 (inactive) | 0.0005 | -0.199 | 0.0763 | -0.733 (inactive) | -0.635 (inactive) | -1.1 (inactive) | -0.876 | 0.119 (inactive) | -0.186 | 0.678 | -0.734 | -0.119
5 | CO[C@@H]1COC(=O)[C@H](C)NC(=O)CC=C[C@@H](C)[C@H](NS(=O)(=O)c2ccc(C)cc2)COC(=O)CC=C[C@@H]1C | -0.402 | -0.0613 | -0.0891 | 0.117 | 0.156 | -0.32 | -0.144 | -0.364 (inactive) | -0.181 | -0.388 | -0.844 | 0.79 (inactive) | -0.0181 (inactive) | 0.256 (inactive) | -0.382 | 0.452 (inactive) | -0.207 | -0.0396 | -0.693 | -0.211
